Records with an inconclusive call do not appear. A number with no mark means an inactive call. Activity calls are given as the source filed them. Unless noted, calls follow the shape of the full dose curve.
% is scaled to controls: 0 for no effect and ±100 for the full control effect.

Sequence of 5-hydroxytryptamine receptor 2A (Homo sapiens) (P28223 whole entry, looked up): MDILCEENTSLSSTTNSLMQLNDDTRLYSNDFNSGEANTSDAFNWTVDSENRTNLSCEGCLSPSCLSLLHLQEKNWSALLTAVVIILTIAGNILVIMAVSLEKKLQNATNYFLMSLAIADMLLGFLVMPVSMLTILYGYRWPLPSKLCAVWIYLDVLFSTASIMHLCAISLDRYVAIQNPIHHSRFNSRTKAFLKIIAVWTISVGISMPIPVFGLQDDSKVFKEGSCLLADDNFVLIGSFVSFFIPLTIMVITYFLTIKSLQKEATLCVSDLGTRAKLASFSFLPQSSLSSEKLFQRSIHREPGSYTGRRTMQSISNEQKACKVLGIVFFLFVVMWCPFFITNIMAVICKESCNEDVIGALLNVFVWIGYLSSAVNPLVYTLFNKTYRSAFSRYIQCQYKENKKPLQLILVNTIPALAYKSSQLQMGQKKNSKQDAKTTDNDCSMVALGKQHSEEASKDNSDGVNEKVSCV

System in one experiment: not listed separately
The experiment can be described thus: p53 small molecule agonists, cell-based qHTS assay: qHTS cell viability counter screen (AID 1963581). Also: nearly all actives have a fitted effect of over 45% in size. Also: potency is read from the fitted curve at half-maximal effect. To be noted: p53RE-bla HCT-116 viability, ATP luminescence, 16 h; series mostly up to 66 µM; activity change, negative = cytotoxicity: at the top concentration. An outline of the steps:
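Cells: HCT-116 with p53 response element-driven beta-lactamase. Treatment: 16 h, 37 C, compounds in DMSO. Read: CellTiter-Glo luminescence after 30 min RT.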
For orientation: qHTS replaces the single test concentration by a dilution series.
`C=Cc1c(C)c2cc3[nH]c(cc4nc(cc5nc(cc1[nH]2)C(C)=C5CCC(=O)O)C(CCC(=O)O)=C4C)c(C)c3C=C`: the “activity change, negative = cytotoxicity” value is -12.8% [at 30.3 µM].

For `CCCCCCCOC(=O)CCC`, the “activity change, negative = cytotoxicity” value is -11.6%.

With `CCCCCCCCC(=O)OCC(C)OC(=O)CCCCCCCC` (centres undefined), the “activity change, negative = cytotoxicity” value is -6.29%.

As to `CCN1/C(=C/C=C/c2sc3ccccc3[n+]2CC)Sc2ccccc21`, the activity change, negative = cytotoxicity is 1.06% [at 13.5 µM].

As for `c1cnc(N2CCN(Cc3ccc4c(c3)OCO4)CC2)nc1`, the “activity change, negative = cytotoxicity” value was -11.9% [at 30.3 µM].

On to `C=C[Si]1(C)O[Si](C)(C=C)O[Si](C)(C=C)O[Si](C)(C=C)O1` (centres undefined), for which the “activity change, negative = cytotoxicity” value is -1.87%.

Consider `CCCNC(C)(C)COC(=O)c1ccccc1`, for which the “activity change, negative = cytotoxicity” value was 4.8% [at 30.3 µM].

In the case of `CCCCCCCCCCl`, the “activity change, negative = cytotoxicity” value is -10.6%.

In the case of `CC(=O)Nc1ccc(/C=N/NC(N)=S)cc1`, the “activity change, negative = cytotoxicity” value is -8.79% [at 30.3 µM].

On to `C=O`, for which the “activity change, negative = cytotoxicity” value was 5.37%.

Consider `CC(C)(C)C1=CC(=O)C=C(C(C)(C)C)C1=O`, for which the “activity change, negative = cytotoxicity” value is 1.46%.

Turning to `C=CC(=C)CCCC(C)(C)OC(C)=O`, the “activity change, negative = cytotoxicity” value is -0.151%.

On to `CC/C=C\CCCCCCCCCCOC(C)=O`, for which the “activity change, negative = cytotoxicity” value was 2.83%.

For the compound `Oc1ccc(C2(c3ccc(O)cc3)CC3CC2C2CCCC32)cc1` (centres undefined), the Potency was 34.9 µM (active).

For `O=c1[nH]c(=O)n([C@H]2C[C@H](O)[C@@H](CO)O2)cc1C(F)(F)F`, the “activity change, negative = cytotoxicity” value is -2.84% [at 30.3 µM].

As for `Cc1ccc(Br)cc1`, the “activity change, negative = cytotoxicity” value was 0%.

For `CC1CCC(CO)CC1` (centres undefined), the “activity change, negative = cytotoxicity” value was -0.381%.

In the case of `Nc1ccc(/C=C/c2ccc(N)cc2S(=O)(=O)O)c(S(=O)(=O)O)c1`, the activity change, negative = cytotoxicity was -1.67% [at 0.249 µM].

For `Cc1cccc(N(C)C(=S)Oc2ccc3c(c2)C2CCC3C2)c1` (centres undefined), the “activity change, negative = cytotoxicity” value is -26% [at 30.3 µM].

On to `Cc1c(N)cccc1N`, for which the “activity change, negative = cytotoxicity” value is 0%.

As for `CCC(CC)CO`, the “activity change, negative = cytotoxicity” value is -6.79%.

Turning to `Cc1c(N)c(=O)n(-c2ccccc2)n1C`, the “activity change, negative = cytotoxicity” value was 10.6% [at 30.3 µM].

With `N/C(=N\N=C\c1ccc(Cl)cc1)N/N=C/c1ccc(Cl)cc1`, the “activity change, negative = cytotoxicity” value is -13.4% [at 30.3 µM].

For `O=C(NN1CCCC1)NS(=O)(=O)c1ccc(Cl)cc1`, the “activity change, negative = cytotoxicity” value was 15.8% [at 30.3 µM].

Consider `CSc1ccc(Oc2ccc(S(N)(=O)=O)cc2CN(C)C)cc1C`, for which the “activity change, negative = cytotoxicity” value is 20.9%.

Turning to `Cc1ccccc1S`, the “activity change, negative = cytotoxicity” value is 0.496% [at 30.3 µM].

On to `Cc1ccc(O)c2ncccc12`, for which the “activity change, negative = cytotoxicity” value is -14.5% [at 30.3 µM].

For the compound `COC(OC)(C(=O)c1ccccc1)c1ccccc1`, the “activity change, negative = cytotoxicity” value was 11.4%.

On to `Cc1c(Nc2ncccc2C(=O)O)cccc1C(F)(F)F`, for which the “activity change, negative = cytotoxicity” value was -27.2% [at 30.3 µM].

With `CCCCCCCCS(=O)(=O)O`, the “activity change, negative = cytotoxicity” value was 0.775%.

System in the next experiment: not listed separately
Description: p53 small molecule agonists, cell-based qHTS assay (AID 1963582; active = well fitted activation curve with a large enough effect in the signal ratio in the repeat runs, not every such curve was filed as active; the % refers to the signal ratio). As to conditions: HCT-116 p53RE-bla reporter, beta-lactamase FRET ratio, 16 h; series mostly up to 66 µM; activation: at the top concentration. An outline of the steps:
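Quantitative HTS in p53RE-bla cells: after a 5 h settling period, compounds delivered in DMSO were left on cells for 16 h at 37 C, and reporter induction was measured as fluorescence following 2 h substrate loading.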
For `C=Cc1c(C)c2cc3[nH]c(cc4nc(cc5nc(cc1[nH]2)C(C)=C5CCC(=O)O)C(CCC(=O)O)=C4C)c(C)c3C=C`, the “activation” value was -1.08% [at 30.3 µM].

Take `c1cnc(N2CCN(Cc3ccc4c(c3)OCO4)CC2)nc1`: the “activation” value is 1.04% [at 30.3 µM].

Take `C=C[Si]1(C)O[Si](C)(C=C)O[Si](C)(C=C)O[Si](C)(C=C)O1` (centres undefined): the “activation” value is 0.521%.

For `CCCCCC(C)OC(=O)COc1ccc(Cl)c2cccnc12` (centres undefined), the “activation” value was -3.14%.

For `CC(=O)Nc1ccc(/C=N/NC(N)=S)cc1`, the “activation” value is 1.41% [at 30.3 µM].

As for `C=Cc1ccc(OC(C)=O)cc1`, the “activation” value was -2.27%.

Turning to `Cc1cccc(N(C)C(=S)Oc2ccc3c(c2)C2CCC3C2)c1` (centres undefined), the “activation” value is -2.41% [at 30.3 µM].

Turning to `N/C(=N\N=C\c1ccc(Cl)cc1)N/N=C/c1ccc(Cl)cc1`, the “activation” value was -5.49% [at 30.3 µM].

For `C=C[Si](OC(C)=O)(OC(C)=O)OC(C)=O`, the “activation” value is -3.81%.

For the compound `CCc1ccc2c(c1)C(=O)c1ccccc1C2=O`, the “activation” value is -4.47%.

Consider `OCCOCC#CCOCCO`, for which the “activation” value is -0.736%.

For `Cc1ccc(O)c2ncccc12`, the “activation” value was 7.32% [at 30.3 µM].

For the compound `Cc1c(Nc2ncccc2C(=O)O)cccc1C(F)(F)F`, the “activation” value is 1.81% [at 30.3 µM].

For a further experiment, the target named is 5-hydroxytryptamine receptor 2A (Homo sapiens) (UniProt P28223). The experiment can be described thus: 5-hydroxytryptamine receptor 2A (HTR2A) small molecule antagonists, cell-based qHTS assay (AID 1963586). Also: nearly all actives have a fitted effect of over 45% in size. Also: potency is read from the fitted curve at half-maximal effect. As to conditions: HTR2A-CHO cells, DOI-induced calcium flux, fluorescence; series mostly up to 61.5 µM; activity, negative = inhibition: at the top concentration. An outline of the steps:
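Antagonist-mode intracellular calcium assay: DOI (4 nM) added after 5 min compound pre-incubation at room temperature to dye-loaded HTR2A-CHO cells. Fluorescence followed for 3 min, sampled every second.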
With `C=Cc1c(C)c2cc3[nH]c(cc4nc(cc5nc(cc1[nH]2)C(C)=C5CCC(=O)O)C(CCC(=O)O)=C4C)c(C)c3C=C`, the “activity, negative = inhibition” value was -37.2% [at 28.5 µM].

Take `CCCCCCCOC(=O)CCC`: the “activity, negative = inhibition” value was 3.79%.

Consider `CCCCCCCCC(=O)OCC(C)OC(=O)CCCCCCCC` (centres undefined), for which the “activity, negative = inhibition” value is -23.8%.

With `CCN1/C(=C/C=C/c2sc3ccccc3[n+]2CC)Sc2ccccc21`, the activity, negative = inhibition is -18.6% [at 12.7 µM].

On to `c1cnc(N2CCN(Cc3ccc4c(c3)OCO4)CC2)nc1`, for which the “activity, negative = inhibition” value was 41.5% [at 28.5 µM].

As to `C=C[Si]1(C)O[Si](C)(C=C)O[Si](C)(C=C)O[Si](C)(C=C)O1` (centres undefined), the “activity, negative = inhibition” value is 2.1%.

For `CCN(Cc1cccnc1)C(=O)c1cccc(Cl)c1[C@]1(C)C(=O)N(Cc2ccc(OC)cc2OC)c2ccc(Cl)cc21`, the “activity, negative = inhibition” value is -40.3%.

Turning to `CCCNC(C)(C)COC(=O)c1ccccc1`, the “activity, negative = inhibition” value is -11.6% [at 28.5 µM].

In the case of `CCCCCCCCCCl`, the “activity, negative = inhibition” value was -4.3%.

Turning to `CCCCCC(C)OC(=O)COc1ccc(Cl)c2cccnc12` (centres undefined), the “activity, negative = inhibition” value was -26.1%.

With `CC(=O)Nc1ccc(/C=N/NC(N)=S)cc1`, the “activity, negative = inhibition” value was -21.4% [at 28.5 µM].

Consider `C=O`, for which the “activity, negative = inhibition” value was -3.42%.

As to `CC(C)(C)C1=CC(=O)C=C(C(C)(C)C)C1=O`, the “activity, negative = inhibition” value is 21.1%.

As to `C=CC(=C)CCCC(C)(C)OC(C)=O`, the “activity, negative = inhibition” value is 0.939%.

On to `CC/C=C\CCCCCCCCCCOC(C)=O`, for which the “activity, negative = inhibition” value was 1.58%.

With `O=c1[nH]c(=O)n([C@H]2C[C@H](O)[C@@H](CO)O2)cc1C(F)(F)F`, the “activity, negative = inhibition” value is -4.07% [at 28.5 µM].

`Cc1ccc(Br)cc1`: the “activity, negative = inhibition” value was -6.29%.

Turning to `CC1CCC(CO)CC1` (centres undefined), the “activity, negative = inhibition” value is 13.1%.

For `C=Cc1ccc(OC(C)=O)cc1`, the “activity, negative = inhibition” value was 2.68%.

Take `Nc1ccc(/C=C/c2ccc(N)cc2S(=O)(=O)O)c(S(=O)(=O)O)c1`: the activity, negative = inhibition is 63.5% [at 0.233 µM].

`Cc1cccc(N(C)C(=S)Oc2ccc3c(c2)C2CCC3C2)c1` (centres undefined): the Potency was 1.63 µM (active).

Consider `Cc1c(N)cccc1N`, for which the “activity, negative = inhibition” value was -29.2%.

With `CCC(CC)CO`, the “activity, negative = inhibition” value was 8.11%.

With `Cc1c(N)c(=O)n(-c2ccccc2)n1C`, the “activity, negative = inhibition” value was 2.36% [at 28.5 µM].

For `N/C(=N\N=C\c1ccc(Cl)cc1)N/N=C/c1ccc(Cl)cc1`, the “activity, negative = inhibition” value is 7.54% [at 28.5 µM].

Take `O=C(NN1CCCC1)NS(=O)(=O)c1ccc(Cl)cc1`: the “activity, negative = inhibition” value is 20.3% [at 28.5 µM].

Consider `C=C[Si](OC(C)=O)(OC(C)=O)OC(C)=O`, for which the “activity, negative = inhibition” value was -20.8%.

Turning to `CSc1ccc(Oc2ccc(S(N)(=O)=O)cc2CN(C)C)cc1C`, the “activity, negative = inhibition” value was -4.63%.

For the compound `CCc1ccc2c(c1)C(=O)c1ccccc1C2=O`, the “activity, negative = inhibition” value was 19%.

With `Cc1ccccc1S`, the “activity, negative = inhibition” value was -0.857% [at 28.5 µM].

Turning to `OCCOCC#CCOCCO`, the “activity, negative = inhibition” value was 6.27%.

For the compound `Cc1ccc(O)c2ncccc12`, the “activity, negative = inhibition” value was -14% [at 28.5 µM].

As for `COC(OC)(C(=O)c1ccccc1)c1ccccc1`, the “activity, negative = inhibition” value was -4.1%.

Take `Cc1c(Nc2ncccc2C(=O)O)cccc1C(F)(F)F`: the “activity, negative = inhibition” value is 3.22% [at 28.5 µM].

As for `CC1(C)[C@@H](O)CC[C@]2(C)[C@H]3C(=O)C=C4[C@@H]5C[C@@](C)(C(=O)O)CC[C@]5(C)CC[C@@]4(C)[C@]3(C)CC[C@@H]12`, the “activity, negative = inhibition” value was -45.4%.

As for `CCCCCCCCS(=O)(=O)O`, the “activity, negative = inhibition” value is -16.1%.

These data come from PubChem BioAssay (Tox21).
